HEK293 tox: cytotoxicity in counter-screen for GLP-1R inverse agonists; hit rate 0.13% among 410,000; HEK293 cAMP-luciferase reporter cells, luminescence, 24 h; Potency, µM (highest dose often 38.3 µM), actives largely listed as inhibitors;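 note: loss of luciferase light is scored as toxicity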
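A 23 nL compound transfer followed 12 hours of cell culture at 37 deg C; exposure then lasted 24 hr. Luciferase assay detection reagent was dispensed and plates read for luminescence after a 12 min room-temperature wait.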
GLP1R inv ag: GLP-1 receptor (human) inverse agonism. P43220. HEK293 GLP-1R CRE-luciferase, luminescence, 24 h; GLP-1R form is constitutively active. Potency, µM (top dose mostly 38.3 µM), usual class: inhibitors. hit rate 1.6% among 410,000; note: nearly all actives have a fitted effect of over 55% in size
Target sequence (P43220 whole entry, looked up): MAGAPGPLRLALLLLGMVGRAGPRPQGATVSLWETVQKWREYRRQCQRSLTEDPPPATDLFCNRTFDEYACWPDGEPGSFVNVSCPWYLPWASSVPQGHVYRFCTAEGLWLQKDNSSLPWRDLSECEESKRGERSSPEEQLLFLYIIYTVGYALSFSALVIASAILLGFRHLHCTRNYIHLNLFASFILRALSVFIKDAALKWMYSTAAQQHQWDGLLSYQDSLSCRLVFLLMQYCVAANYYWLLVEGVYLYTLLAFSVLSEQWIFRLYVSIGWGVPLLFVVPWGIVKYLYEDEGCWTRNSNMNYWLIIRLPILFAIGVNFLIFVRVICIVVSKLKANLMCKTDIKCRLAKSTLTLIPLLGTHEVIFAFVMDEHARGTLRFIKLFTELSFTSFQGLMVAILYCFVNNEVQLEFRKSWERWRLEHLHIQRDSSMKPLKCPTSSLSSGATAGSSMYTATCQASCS
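Constitutively active GLP-1R drives a cAMP-responsive luciferase in stably transfected HEK293 cells; test compounds are added after overnight (12 h) attachment and left 24 hr, and signal loss in luminescence marks inhibition.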
GLP-1R agonist: activates the human GLP-1 receptor; P43220; HEK293 GLP-1R CRE-luciferase, luminescence, 4-6 h; cells express a hypersensitive GLP-1R form; Potency, µM (doses to about 45.6 µM), usual class: activators; hit rate 0.007% among 380,000; AID 624172
ClpP mod: qHTS Assay for Activators of ClpP | purified B. subtilis ClpP, FRET peptide cleavage, 20 min | Potency, µM (doses to about 57.5 µM) | hit rate 1.9% among 340,000 | AID 651965, 2013; active = well fitted falling curve with a large enough effect; inconclusive = small, poorly fitted or top-dose-only effect; inactive = no such curve, though single readings can be large or run the other way; note: the source files actives as falling curves though it sought activators and does not explain the sign; nearly all actives have a fitted effect of over 65% in size
Target sequence (P80244 whole entry, looked up): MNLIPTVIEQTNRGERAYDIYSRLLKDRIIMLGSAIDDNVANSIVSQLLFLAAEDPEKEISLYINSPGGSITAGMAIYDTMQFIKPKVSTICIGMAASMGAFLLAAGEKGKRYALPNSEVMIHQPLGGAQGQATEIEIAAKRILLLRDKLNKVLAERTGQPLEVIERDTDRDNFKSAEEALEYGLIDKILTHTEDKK
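Purified B. subtilis ClpP, 10 microg/mL final in Tris/HCl pH8 with KCl, BSA, glycerol and Tween-20, cleaved an Abz/nitrotyrosine-quenched decapeptide. Fluorescence (ex 320, em 430) was read at 0 and 20 min at room temperature. Delta was normalized to 5.8 microM ADEP and DMSO/no-enzyme controls.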
Numbers stand for hits; [ ] = dose if it differs, or a comment. Compounds with a hit are over-represented: about 3.2% of the library has one in this group of screens. Unless noted, calls come from the whole dose curve; as a rule, active = well fitted curve in the direction sought with a large enough effect; inconclusive = small, poorly fitted or top-dose-only effect, or another doubt; inactive = no such curve, though single readings can be large; an effect the other way counts as inactive or inconclusive.

`CCCNC(=O)c1onc(CSc2ccccc2)c1C(=O)NCCC` gave HEK293 tox inactive, GLP1R inv ag inconclusive, GLP-1R agonist inactive and ClpP mod inactive.
For O=C(COC(=O)CNC(=O)C1CCCCC1)Nc1ccccc1 the results were HEK293 tox inactive, GLP1R inv ag inactive and GLP-1R agonist inactive.
Cc1ccc(-c2nc3cc(NC(=O)c4cc5ccccc5o4)ccc3o2)cc1Cl was read as HEK293 tox inactive, GLP1R inv ag inactive and ClpP mod inactive.
`COc1ccc([C@H]2/C=C\CN(C(=O)C3CCCC3)[C@@H](C)C(=O)N2Cc2ccc(F)cc2)cc1` gave HEK293 tox inactive, GLP1R inv ag inconclusive, GLP-1R agonist inactive and ClpP mod inactive.
CCCN(CCC)C(=O)c1oc2ccccc2c1NC(=O)Cc1cccc(OC)c1 was read as HEK293 tox inactive, GLP1R inv ag 7.9µM, GLP-1R agonist inactive and ClpP mod inactive.
For CCc1ccc(OCC(=O)Nc2ccc(-c3cc4ccccc4oc3=O)c(OC)c2)cc1 the results were HEK293 tox inactive, GLP1R inv ag inconclusive, GLP-1R agonist inactive and ClpP mod 35.5µM.
For NS(=O)(=O)c1cccc(NC(=O)c2cc(-c3cccs3)nc3ccccc23)c1 the results were HEK293 tox inactive, GLP1R inv ag inconclusive, GLP-1R agonist inactive and ClpP mod inactive.
For CC(=O)N1CCCc2cc(S(=O)(=O)N3CCCC(C(=O)NC(C)C)C3)ccc21 (centres undefined) the results were HEK293 tox inactive, GLP1R inv ag inactive and ClpP mod inactive.
Screening O=C(Cn1c(-c2cccs2)cc2cc(F)ccc21)NCCCN1CCN(c2ccc(F)cc2)CC1 returned HEK293 tox inactive, GLP1R inv ag inconclusive and ClpP mod 31.6µM.
`COc1ccc(NC(=O)Cn2cnc3ccc(S(=O)(=O)N4CCC(C)CC4)cc3c2=O)c(OC)c1` gave HEK293 tox inactive, GLP1R inv ag inactive, GLP-1R agonist inactive and ClpP mod inactive.
`O=C(Cn1cc(SCc2c(F)cccc2Cl)c2ccccc21)N1CCCCCC1` gave HEK293 tox inactive, GLP1R inv ag 10µM and ClpP mod inactive.
`Cc1ccc(-n2nc(CO)c(C(=O)NCCCc3ccccc3)n2)cc1C` gave HEK293 tox inactive, GLP1R inv ag inactive and ClpP mod 32µM.
`CCOC(=O)c1c(NC(=O)CSc2ccccc2C(=O)O)sc(C)c1C` gave HEK293 tox inactive[0.307 µM], GLP1R inv ag inactive[0.307 µM], GLP-1R agonist inactive and ClpP mod 16µM.
For Cc1ccc(Cl)c2sc(NC(=O)CS(=O)(=O)c3ccc(Cl)cc3)nc12 the results were HEK293 tox inactive, GLP1R inv ag inactive and ClpP mod inactive.
For CC1=C(C(=O)OCCOc2ccccc2)C(c2ccc(C)o2)C2=C(CC(C)(C)CC2=O)N1 (centres undefined) the results were HEK293 tox inactive, GLP1R inv ag 7.9µM, GLP-1R agonist inactive and ClpP mod inactive.
`COCCNC(=S)N/N=C(\C)c1ccc2cc(OC)ccc2c1` gave HEK293 tox 3.2µM, GLP1R inv ag inconclusive, GLP-1R agonist inconclusive and ClpP mod inactive.
`CN1CCN(c2ccc(-c3ccc4ccccc4n3)cc2)CC1` gave HEK293 tox inactive, GLP1R inv ag inactive and GLP-1R agonist inactive.
`CC(=O)Nn1c(-c2ccccc2)cc2ccccc21` gave HEK293 tox inactive, GLP1R inv ag inactive, GLP-1R agonist inactive and ClpP mod 14µM.
Cc1c(Cl)cccc1N1CC(c2nc3ccccc3n2Cc2ccccc2F)CC1=O (centres undefined) was read as HEK293 tox inactive, GLP1R inv ag inconclusive and ClpP mod inactive.
`O=C1C2C3C=CC(C3)C2C(=O)N1CCN1CCN(S(=O)(=O)c2ccc3ccccc3c2)CC1` (centres undefined) gave HEK293 tox inactive, GLP1R inv ag 11.2µM, GLP-1R agonist inactive and ClpP mod inactive.
`CCOC(=O)c1c(C)[nH]c(C)c1C(=O)CSc1nc2ccccc2c(=O)n1-c1ccccc1C` gave HEK293 tox inactive, GLP1R inv ag inconclusive, GLP-1R agonist inactive and ClpP mod 28.2µM.
For COc1cccc(-c2nnc(-c3ccc(C(F)(F)F)cc3)o2)c1OC the results were HEK293 tox inactive, GLP1R inv ag inactive, GLP-1R agonist inactive and ClpP mod inactive.
`Fc1ccc(-c2nn3c(C4COc5ccccc5O4)nnc3s2)cc1` (centres undefined) gave HEK293 tox inactive, GLP1R inv ag inactive, GLP-1R agonist inactive and ClpP mod inactive.
For Cc1ccc(C)c(-n2nnc(C(=O)Nc3ccc(Br)cc3)c2C)c1 the results were HEK293 tox inactive, GLP1R inv ag inconclusive and ClpP mod inactive.
For COC(=O)c1c(NC(=O)C2COc3ccccc3O2)sc2c1CCN(Cc1ccccc1)C2 (centres undefined) the results were HEK293 tox inactive, GLP1R inv ag inconclusive, GLP-1R agonist inactive and ClpP mod 20µM.
For Clc1ccc(Cl)c(OCc2cc(-c3ccccc3Cl)on2)c1 the results were HEK293 tox inactive, GLP1R inv ag inactive, GLP-1R agonist inactive and ClpP mod 14.1µM.
`CC(=O)Nc1cccc(NC(=O)c2cccc(S(=O)(=O)N3CCN(Cc4ccccc4)CC3)c2)c1` gave HEK293 tox inactive, GLP1R inv ag inconclusive, GLP-1R agonist inactive and ClpP mod inactive.
Cc1cc(C)n2ncc(C(=O)NCCc3ccccc3)c2n1 was read as HEK293 tox inactive, GLP1R inv ag inactive, GLP-1R agonist inconclusive and ClpP mod 28µM.
For CCOC(=O)c1ccc(N2CCN(c3cccc(Cl)c3)CC2)c(NC(=O)Nc2ccc(Cl)cc2)c1 the results were HEK293 tox inactive, GLP1R inv ag inactive and ClpP mod inconclusive.
For Cc1ccc(NS(=O)(=O)c2cccc(C(=O)NC3CCN(Cc4ccccc4)CC3)c2)c(C)c1 the results were HEK293 tox 11.2µM, GLP1R inv ag inconclusive, GLP-1R agonist inactive and ClpP mod inactive.
Screening COc1ccc(Cl)cc1NC(=O)CN(C)CC(=O)Nc1c(C)n(C)n(-c2ccccc2)c1=O returned HEK293 tox inactive, GLP1R inv ag 10µM, GLP-1R agonist inactive and ClpP mod inactive.
`COC(=O)c1cc2c(C)nn(-c3ccccc3)c2s1` gave HEK293 tox inactive, GLP1R inv ag inactive, GLP-1R agonist inactive and ClpP mod 32µM.
Cc1ccc2nc(-c3ccccc3F)c(Nc3ccc(Cl)cc3)n2c1 was read as HEK293 tox inactive, GLP1R inv ag 11µM and ClpP mod inactive.
`Cc1ccc(C(=O)Nc2ccc3c(c2)nc2n3CCSC2)cc1` gave HEK293 tox inactive, GLP1R inv ag inactive, GLP-1R agonist inactive and ClpP mod inactive.
Screening CCn1nnc2cc(C(=O)Nc3ccc(Cl)cc3C)ccc21 returned HEK293 tox inactive, GLP1R inv ag inactive and ClpP mod inactive.
Screening CCn1nc(-c2ccccc2)c(-c2ccccc2)c(C(=O)Nc2nc(C)c(C(C)=O)s2)c1=O returned HEK293 tox inactive, GLP1R inv ag 4.5µM and ClpP mod inactive.
For C#CCN(C[C@@H]1[C@@H](OC(=O)NCC2CCCCC2)[C@@H](OC(=O)NCC2CCCCC2)Cn2c(=O)ccc(=O)n21)S(=O)(=O)c1ccc(C)cc1 the results were HEK293 tox inconclusive, GLP1R inv ag 2.5µM, GLP-1R agonist inactive and ClpP mod inactive.

Compound activity from PubChem.
